Compounds without any hit were thinned out: in the full panel of roughly 83,000, 20% have a hit.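 Single-concentration screen, 48 h exposure, 96-well plates. Endpoint: percent growth. Below 10 = active.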 Active and inactive are the calls of the source.
Tests used:
Assay in all cases: NCI-60 one-dose screen, 48 h (100 = growth as untreated, 0 = no growth, -100 = all killed)
Conditions in all cases: 10 µM
NCI-H23 lung = test system: NCI-H23 lung
NCI-H226 lung = test system: NCI-H226 lung
HOP-62 NSCLC = test system: HOP-62 NSCLC
NCI-H460 lung = test system: NCI-H460 lung
HOP-92 NSCLC = test system: HOP-92 NSCLC
NCI-H522 lung = test system: NCI-H522 lung
A549/ATCC NSCLC = test system: A549/ATCC NSCLC
786-0 renal = test system: 786-0 renal
COLO 205 colon = test system: COLO 205 colon
DU-145 prostate = test system: DU-145 prostate
K-562 leukemia = test system: K-562 leukemia
MALME-3M melanoma = test system: MALME-3M melanoma
MDA-MB-231 breast = test system: MDA-MB-231 breast
RXF 393 renal = test system: RXF 393 renal
SF-268 CNS = test system: SF-268 CNS
SF-295 CNS = test system: SF-295 CNS
SF-539 CNS = test system: SF-539 CNS
UACC-257 melanoma = test system: UACC-257 melanoma
M14 melanoma = test system: M14 melanoma

Compound	growth (NCI-H23 lung)	growth (NCI-H226 lung)	growth (HOP-62 NSCLC)	growth (NCI-H460 lung)	growth (HOP-92 NSCLC)	growth (NCI-H522 lung)	growth (A549/ATCC NSCLC)	growth (786-0 renal)	growth (COLO 205 colon)	growth (DU-145 prostate)	growth (K-562 leukemia)	growth (MALME-3M melanoma)	growth (MDA-MB-231 breast)	growth (RXF 393 renal)	growth (SF-268 CNS)	growth (SF-295 CNS)	growth (SF-539 CNS)	growth (UACC-257 melanoma)	growth (M14 melanoma)
O=C(O)c1cn(C2CC2)c2cc(N3CCN(C(=O)c4cc(-c5ccc(Cl)cc5)nc5ccccc45)CC3)c(F)cc2c1=O	82.2% (inactive)	92.3% (inactive)	82.1% (inactive)	96.1% (inactive)	90.1% (inactive)	86.4% (inactive)	94.4% (inactive)	88.3% (inactive)	110% (inactive)	105% (inactive)	83.7% (inactive)	107% (inactive)	76.3% (inactive)	73.6% (inactive)	89% (inactive)	91.3% (inactive)	93.8% (inactive)	107% (inactive)	84.4% (inactive)
O=C(N/N=C/c1ccc(Cl)cc1)c1ccc(Cc2n[nH]c(=O)c3cccnc23)cc1	90.6% (inactive)	96.1% (inactive)	97.3% (inactive)	109% (inactive)	95.2% (inactive)	89% (inactive)	103% (inactive)	101% (inactive)	104% (inactive)	112% (inactive)	106% (inactive)	93.2% (inactive)	102% (inactive)	91.2% (inactive)	98.6% (inactive)	101% (inactive)	89.7% (inactive)	97.1% (inactive)	99.6% (inactive)
CN(C)CCN(Cc1ccccc1)c1ccc2ccccc2n1	97.6% (inactive)	111% (inactive)	88.4% (inactive)	96.9% (inactive)	75.6% (inactive)	96.7% (inactive)	95.6% (inactive)	93.9% (inactive)	89.5% (inactive)	107% (inactive)	93.4% (inactive)	96.5% (inactive)	87.2% (inactive)	105% (inactive)	103% (inactive)	88.5% (inactive)	106% (inactive)	98% (inactive)	91.3% (inactive)
COc1cc(Cc2cc(-c3ccccc3)n[nH]c2=O)cc(OC)c1OC	65.5% (inactive)	68.5% (inactive)	73% (inactive)	44.5% (inactive)	35.8% (inactive)	52.9% (inactive)	53.5% (inactive)	74.3% (inactive)	56.3% (inactive)	84.2% (inactive)	19.3% (inactive)	71.8% (inactive)	54.7% (inactive)	60% (inactive)	69.8% (inactive)	61.3% (inactive)	61.4% (inactive)	–	18.4% (inactive)
NS(=O)(=O)Oc1ccc2c(ccn2C(=O)C23CC4CC(CC(C4)C2)C3)c1	97% (inactive)	93.4% (inactive)	111% (inactive)	104% (inactive)	122% (inactive)	94.9% (inactive)	101% (inactive)	110% (inactive)	114% (inactive)	116% (inactive)	101% (inactive)	115% (inactive)	102% (inactive)	115% (inactive)	111% (inactive)	97.8% (inactive)	103% (inactive)	102% (inactive)	112% (inactive)
COc1cc2cc(Oc3ccc(NC(=O)Nc4ccc(C(F)(F)F)cc4)cc3)c(C)nc2cc1OC	79.3% (inactive)	20.9% (inactive)	18.8% (inactive)	42.8% (inactive)	56.3% (inactive)	63.2% (inactive)	32.4% (inactive)	74.9% (inactive)	40.4% (inactive)	71.4% (inactive)	57.1% (inactive)	82.9% (inactive)	80.9% (inactive)	6.29% (active)	79.3% (inactive)	56% (inactive)	96.9% (inactive)	66.5% (inactive)	95.2% (inactive)
COc1ccc(-c2onc(N)c2-c2cc(OC)c3c(c2)OCO3)cc1	44% (inactive)	77% (inactive)	29.4% (inactive)	14.9% (inactive)	63.9% (inactive)	9.81% (active)	32.2% (inactive)	47.2% (inactive)	12.4% (inactive)	29.3% (inactive)	13% (inactive)	29.5% (inactive)	56.7% (inactive)	24.8% (inactive)	50.1% (inactive)	14.3% (inactive)	20.1% (inactive)	47.5% (inactive)	-0.971% (active)
COc1cc(-c2csc(NC(=O)Nc3ccc(Cl)c(C(F)(F)F)c3)n2)cc(OC)c1OC	1.27% (active)	-6.43% (active)	-23.8% (active)	2.24% (active)	-35.4% (active)	-25.4% (active)	0.191% (active)	-12.4% (active)	-58.1% (active)	14.4% (inactive)	14.2% (inactive)	-28.1% (active)	-32.2% (active)	-6.49% (active)	21.3% (inactive)	-34.7% (active)	5.05% (active)	–	-4.86% (active)
N#Cc1c(-c2ccc(Cl)cc2)csc1NC(=O)Nc1ccc(Cl)c(C(F)(F)F)c1	15.8% (inactive)	8.81% (active)	14.5% (inactive)	2.11% (active)	-9.88% (active)	-12.8% (active)	18.3% (inactive)	35.9% (inactive)	-30.4% (active)	5.84% (active)	9.03% (active)	-26.7% (active)	2.12% (active)	33.7% (inactive)	27.8% (inactive)	-27.2% (active)	31.5% (inactive)	–	8.06% (active)
Cc1cc(CSc2ccccc2C(=O)N2CC=C(c3ccccc3)CC2)on1	89.4% (inactive)	88.4% (inactive)	92.2% (inactive)	100% (inactive)	93.4% (inactive)	75.3% (inactive)	94.6% (inactive)	94.5% (inactive)	107% (inactive)	107% (inactive)	89.1% (inactive)	95.8% (inactive)	95.3% (inactive)	107% (inactive)	108% (inactive)	99.6% (inactive)	92.9% (inactive)	–	108% (inactive)
O=C(O)c1ccc(-n2cc(CNc3ccc(Cl)cc3)c(-c3ccccc3)n2)cc1	98.4% (inactive)	99.1% (inactive)	111% (inactive)	88.6% (inactive)	99.9% (inactive)	75.8% (inactive)	84.6% (inactive)	94.7% (inactive)	97.8% (inactive)	95.7% (inactive)	77.5% (inactive)	79.9% (inactive)	88.6% (inactive)	98.6% (inactive)	100% (inactive)	80.5% (inactive)	82.6% (inactive)	–	94.3% (inactive)
CCN(CC)CC(=O)N(CC)c1ccc(C)c(Cl)c1	103% (inactive)	99.8% (inactive)	91% (inactive)	104% (inactive)	90.1% (inactive)	83.8% (inactive)	86.3% (inactive)	98.4% (inactive)	101% (inactive)	103% (inactive)	108% (inactive)	96.2% (inactive)	113% (inactive)	105% (inactive)	92.9% (inactive)	101% (inactive)	108% (inactive)	88.7% (inactive)	100% (inactive)
CC(C)(C)OC(=O)N1CCc2c(sc3ncnc(N/N=C/c4cccc5ccccc45)c23)C1	12.9% (inactive)	31% (inactive)	27.8% (inactive)	4.98% (active)	25.6% (inactive)	16% (inactive)	23.8% (inactive)	16.9% (inactive)	13.8% (inactive)	49.7% (inactive)	7.07% (active)	49.9% (inactive)	45.6% (inactive)	2.63% (active)	46.7% (inactive)	1.31% (active)	-11.3% (active)	40.6% (inactive)	20.3% (inactive)
CCn1c(SCCc2ccccc2)nnc1-c1nn(-c2ccc(Cl)cc2Cl)c(-c2ccc(Cl)cc2)c1C	62.2% (inactive)	58% (inactive)	101% (inactive)	73.7% (inactive)	85% (inactive)	61.1% (inactive)	65.1% (inactive)	72.9% (inactive)	77.7% (inactive)	84.7% (inactive)	48.1% (inactive)	96% (inactive)	81.1% (inactive)	66% (inactive)	77.4% (inactive)	65.7% (inactive)	85.9% (inactive)	–	72.8% (inactive)
COc1cc(C(=O)N2CCN(c3cc4c(cc3F)c(=O)c(C(=O)NO)cn4C3CC3)CC2)cc(OC)c1OC	94.9% (inactive)	95.1% (inactive)	97% (inactive)	105% (inactive)	99.1% (inactive)	87.4% (inactive)	99% (inactive)	93.6% (inactive)	104% (inactive)	104% (inactive)	103% (inactive)	105% (inactive)	98.8% (inactive)	104% (inactive)	98% (inactive)	103% (inactive)	101% (inactive)	–	103% (inactive)
